Only some compounds are listed: those with a hit (about 19% of all), similar ones and a draw of the others.
HT1080 IDH1KD tx: kills HT-1080 cells with IDH1 knockdown | HT-1080 IDH1 knockdown viability, ATP luminescence, 48 h | Potency, µM (titrated, usually from 46.1 µM), for the others: at the top dose activity, negative = toxicity, most hits filed as cytotoxic | 2% of 360,000 active | AID 686971;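 note: potency is the fitted concentration of half-maximal effect; 0% = DMSO wells and -100% = cell-free medium wells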
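Viability of IDH1-knockdown HT-1080 fibrosarcoma cells was assessed by CellTiter-Glo after 48 h at 37 °C with titrated compound; concentration-effect curves were classified by fit quality and response size.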
IL1B secr inh: blocks inflammasome-driven IL-1 beta release | activity change, % at 57.5 µM | 4.7% of 360,000 active | THP-1 LPS/ATP IL-1B secretion, AlphaLISA, 16 h; stronger effect = lower value; in the data active = activity change below about -50%; inconclusive = mostly about -30% to -49%
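THP-1 cells pretreated 1 hr with compounds (up to 57.5 uM final), then stimulated with LPS (250 ng/mL final) plus ATP (1.25 mM final); secreted IL-1B measured by AlphaLISA after 16 hr, decreased signal indicating inhibition.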
TDP1 cell CPT: growth inhibition of DT40 Tdp1-/-;hTDP1 cells with camptothecin (screen for TDP1 inhibitors); chicken DT40 Tdp1-/-;hTDP1 cells + 20 nM CPT, ATP luminescence, 48 h; Potency, µM (doses to about 46.2 µM), without a hit: at the highest dose activity change, negative = growth inhibition, hits mostly inhibitors; 12% of 420,000 active; note: potency is the fitted concentration of half-maximal effect; nearly all actives have a fitted effect of over 55% in size
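Chicken DT40 Tdp1-/- cells complemented with human TDP1, 400 cells/well, exposed to compounds plus 20 nM camptothecin for at least 48 h at 37 C; viability read as ATP content by CellTiter-Glo luminescence.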
TDP1 cell noCPT: qHTS for Inhibitors of human tyrosyl-DNA phosphodiesterase 1 (TDP1): qHTS in cells in absence of CPT | DT40 Tdp1-/- hTDP1 cells, no CPT, ATP luminescence, 48 h | Potency, µM (top dose mostly 46.2 µM), inactives show at the highest dose activity change, negative = growth inhibition, hits mostly inhibitors | 15% of 420,000 active | AID 686978, 2013; note: potency is the fitted concentration of half-maximal effect; nearly all actives have a fitted effect of over 55% in size
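Seeded 400 DT40-hTDP1 cells/well (vehicle DMSO, no 20 nM CPT); pinned compounds; ≥48 hr at 37 °C; CellTiter-Glo luminescence as viability measure.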
HT1080-NT tox: kills 2HG-producing HT-1080-NT fibrosarcoma cells | HT-1080-NT fibrosarcoma viability, CellTiter-Glo ATP luminescence, 48 h | Potency, µM (titrated, usually from 46.1 µM), inactives show at the top dose activity, negative = less viability, hits mostly cytotoxic | 1.6% of 360,000 active;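 note: NT is the 2HG producing partner of a matched IDH1 knockdown line; potency is the fitted concentration of half-maximal effect; 0% = DMSO-treated cells and -100% = media-only wells without cells; nearly all actives have a fitted effect of over 55% in size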
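Viability by CellTiter-Glo luminescence after 48 h compound exposure at 37C of HT-1080-NT cells (750/well, RPMI, 5% FBS). % activity scaled between DMSO wells and medium-only wells, then curve-fitted and categorized by curve class.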
* = called active by the depositor; ? = inconclusive; nt = no result given; ! = a repeat was not active; [ ] = remark or other dose. Unless noted, calls come from the whole dose curve; as a rule, active = well fitted curve in the direction sought with a large enough effect; inconclusive = small, poorly fitted or top-dose-only effect, or another doubt; inactive = no such curve, though single readings can be large; an effect the other way counts as inactive or inconclusive. Unless noted, % is set by controls: 0 for no effect and ±100 for the full control effect.

SMILES | HT1080 IDH1KD tx | IL1B secr inh | TDP1 cell CPT | TDP1 cell noCPT | HT1080-NT tox
CNc1ncnc2c1ncn2[C@H]1CN(Cc2ccc(-c3ccccc3)cc2)C[C@@H](CO)O1 | 4% | 1 | ? | 23µM* | -1%
Cc1ccc(C(NC(=O)Cc2cccs2)C(=O)Nc2ccc(C(C)C)cc2)cc1 (configuration not stated) | nt | nt | 16µM* | ? | nt
CCN1/C(=C/C(C)=O)Sc2ccc(OC)cc21 | -4% | 1 | 7.1µM*! | 13µM* | -7%
CCCc1cc(C(=O)N(C2CCCCC2)C2CCCCC2)no1 | 5% | 54 | ? | 29µM* | 7%
CNC[C@H](O)[C@@H](O)[C@H](O)[C@H](O)CO | nt | nt | 0% | -10% | nt
Cc1cc(C)nc(N2CCC(C(=O)Nc3cccc(C(F)(F)F)c3)CC2)n1 | -18% | 2 | ? | 23µM* | -3%
O=c1[nH]c(N/N=C/c2ccccc2Br)nnc1-c1ccccc1 | -12% | -8 | 15µM* | 23µM* | -1%
CN(Cc1ccccc1)C(=O)CN1CCN(S(=O)(=O)c2ccccc2F)CC1 | -4% | 19 | -27% | ? | -4%
COc1ccc(NC(=O)COc2coc(CN3CCN(c4ccccc4)CC3)cc2=O)cc1 | 0% | 1 | 21µM* | ? | 1%
CNC(=O)C1CC(=O)N(c2ccc(OCC(=O)Nc3ccc(F)cc3)cc2)C1 (configuration not stated) | 18% | 28 | 1% | -24% | 14%
COc1ccc(CCNC(=O)c2cc(-c3ccco3)on2)cc1OC | -18% | ? | 10µM* | 16µM* | -21%
CC1c2ccccc2CN1NC(=O)c1ccc(Cl)c(S(N)(=O)=O)c1 (configuration not stated) | nt | nt | -2% | 5% | nt
CN(C(=O)COc1coc(CN2CCN(c3ccccc3)CC2)cc1=O)c1ccccc1 | 6% | 20 | -21% | -18% | 2%
CCc1cc(-c2[nH]ncc2-c2ccc(OC)cc2)c(O)cc1O | ? | -83* | ? | 18µM* | ?
S=C(NCc1ccccc1)N1CCN(Cc2ccc3c(c2)OCO3)CC1 | -11% | -7 | -4% | ? | 0%
CC1=C(C(=O)OCC(C)C)C(c2ccsc2)C2=C(CCCC2=O)N1 (configuration not stated) | -13% | -4 | ? | ? | -6%
O=C(Nc1cccc(S(=O)(=O)N2CCCCC2)c1)c1ccc2ccccc2n1 | 2% | -14 | 29µM* | 21µM* | 4%
COc1cccc(-c2csc(-c3c(N)c(C(=O)c4ccccc4)n4ccccc34)n2)c1 | nt | nt | ? | 16µM* | nt
Cc1nonc1C1CCCN1Cc1cn[nH]c1-c1ccc(-c2ccccc2)cc1 (configuration not stated) | -12% | -14 | ? | ? | 1%
CCOC(=O)N1CCN(c2nc(C)c3c(n2)CC(C)CC3=O)CC1 (configuration not stated) | 15% | -8 | 1% | -11% | 24%
CN(C)c1ccc(CNC(=O)c2ccc(NC(=O)c3nsc4ccccc34)cc2)cc1 | nt | nt | -29% | ? | nt
CSc1nc(Cl)c(Br)c(Nc2c[nH]c(=O)[nH]c2=O)n1 | 0% | 13 | ? | ? | 2%
COc1ccc(OC)c(/C=C2\SC(N3CCCC(C)C3)=NC2=O)c1 (configuration not stated) | -22% | -59* | 16µM* | 21µM* | -4%
c1ccc(COc2ccccc2CNC2CCCC2)cc1 | -1% | -70* | ? | ? | -13%
O=C1N(Cc2ccccc2)c2ccccc2C12OCCO2 | 7% | 18 | -1% | -24% | 2%
SMILES | HT1080 IDH1KD tx | IL1B secr inh | TDP1 cell CPT | TDP1 cell noCPT | HT1080-NT tox
O[C@H](CCCN1CCN(c2ncc(F)cn2)CC1)c1ccc(F)cc1 | nt | nt | -4% | -8% | nt
COc1ccc(NC(=O)[C@H](C)NC(=O)[C@@H]2Cc3ccccc3CN2C(=O)OC(C)(C)C)cc1 | -3% | 9 | -11% | ? | 4%
CCN(CC)C1=CC2=CC(=C(C#N)C#N)CCC2CC1 (configuration not stated) | 8% | -2 | -14% | ? | 4%
N#CC1=C(N)Oc2ccc3ccccc3c2C1c1cccnc1 (configuration not stated) | ? | 0 | 3.7µM* | 5.2µM* | 8.2µM*
CC(NC(=O)c1cc(COc2ccc3ncccc3c2)on1)c1ccc(F)cc1 (configuration not stated) | ? | -16 | 6.5µM* | 3.7µM* | -22%
Cc1ccc2c(c1)cc1c(=O)n(CC(=O)NC(C)CCc3ccccc3)nc(C)n12 (configuration not stated) | nt | nt | -7% | -16% | nt
Nc1nc(Oc2ccc(F)cc2)c(Br)c(=O)[nH]1 | -2% | 55 | -24% | 4% | -5%
CCC1CN(CCNC(=O)c2scc3c2OCCO3)Cc2cc(OC)ccc2O1 (configuration not stated) | nt | nt | 5%[9.04 µM] | ? | nt
O=P(O)(O)C(O)(Cc1cccnc1)P(=O)(O)O | nt | nt | 2% | -3% | nt
COc1ccc(CNC(=O)C(=O)NCC2OCCN2S(=O)(=O)c2ccc(F)cc2)cc1 (configuration not stated) | -8% | 5 | -9% | -24% | -12%
O=C(Nc1ccc([N+](=O)[O-])cc1)c1nc[nH]c1C(=O)NC1CCCCC1 | 7% | -10 | ? | ? | 10%
CC1CCCCC1n1c(=S)[nH]c2ccccc2c1=O (configuration not stated) | 11µM* | 22 | 23µM* | ? | 13µM*
O=Cc1ccccc1-n1cccn1 | 7% | 0 | 17% | 9% | 8%
CN(C(=O)CSc1nnc(-c2ccc([N+](=O)[O-])cc2)o1)c1ccccc1 | nt | nt | 16µM* | ? | nt
COc1ccnc(CSC(N)=Nc2ccccc2OC)c1 | -6% | -10 | ? | 13µM* | ?

Bioassay records as filed in PubChem.
